# Source: ChEMBL document CHEMBL3988442, “University of Dundee, Small-Polar-MMV Screening Library” (2021)
# About 950 (1.4%) of roughly 69,000 compounds showed an effect of 50% or more. Shown is part of a subset that was picked to be rich in strong results.
# System: Mycobacterium tuberculosis
# Test: Cornell M. t heat shock assay; further: in the data most compounds retested in dose-response had high values
# Assay type: functional, organism-based
# Parameters: dose or concentration left out as unconfirmed
row,Structure (SMILES),Percent Effect [%]
1,O=C(O)C(F)(F)F.O=C1C[C@H]2[C@@H](CCN2C(=O)Cc2cccs2)N1Cc1cccnc1,-27.42
2,Cc1cnn(CC2CCCCN2CC(=O)Nc2c(C)n[nH]c2C)c1 (stereo not given),-5.895
3,CC(C)c1nc(CN2CCC(CO)CC2)cs1,17.89
4,CC(=O)c1cc(CN2C[C@H]3CC[C@@H]2CN(S(C)(=O)=O)C3)cs1,74.41
5,CCN(CC)c1ccc2ccc(C(=O)N3CCCCO3)cn12.O=C(O)C(F)(F)F,56.41
6,CCN(Cc1noc(C)n1)C(=O)CC1C(=O)NCCN1CC(C)(C)C (stereo not given),-17.37
7,CC(C)c1n[nH]c(C(=O)Nc2cc[nH]n2)c1Br,4.113
8,Cc1cc(C(=O)NC2CCN(CC(N)=O)CC2)nn1C(C)(C)C,61.29
9,CN1[C@H](CN2CCCC2)C[C@@H]2CN(C(=O)Cc3ccsc3)CC[C@@H]21.O=C(O)C(F)(F)F.O=C(O)C(F)(F)F,-7.166
10,CC(C)NC(=O)c1nc2c(s1)CCCN2Cc1ccccc1,16.22
11,CSCC(=O)Nc1ncn(Cc2cccc(Br)c2)n1,-31.04
12,Cc1ccc(C(C)N(C)Cc2nc3c(cnn3C)c(=O)[nH]2)s1 (stereo not given),59.53
13,Cc1cnn(CC2CCCCN2CC(=O)Nc2nc(C)cs2)c1 (stereo not given),74.94
14,CCN1Cc2nccn2CC(COCc2csc(C)n2)C1.O=C(O)C(F)(F)F.O=C(O)C(F)(F)F (stereo not given),34.39
15,O=C(N[C@@H]1CN(Cc2ccoc2)[C@@H]2CCCO[C@@H]21)C1CC1.O=C(O)C(F)(F)F,-3.228
16,CCc1ncc(C(=O)N2CC[C@@H]3CC[C@H](C2)N3C)cn1,-16.81
17,O=C(O)C(F)(F)F.O=C(O)C(F)(F)F.O=C(c1ccncc1)N1CC[C@@H]2CN(C3CCOCC3)CCO[C@@H]2C1,7.278
18,CC(C)Cn1cnc2ccc(NC(=O)CCCn3cccn3)cc2c1=O,60.75
19,COc1cc(CN2CCn3c(CO)nnc3C2)ccc1OC(C)C.O=C(O)CC(O)(CC(=O)O)C(=O)O,-10.49
20,CN(C)CCO[C@@H]1CC[C@H]2[C@H]1OCCN2C(=O)c1ccnnc1.O=C(O)C(F)(F)F,-33.17
21,COCCN1CCC2(CCCN(c3ncccn3)C2)C1.O=C(O)C(F)(F)F (stereo not given),-80.98
22,O=C(Nc1cccc(F)c1)C1CCCN1c1nccs1 (stereo not given),8.306
23,Oc1cc(C2CCCCN2Cc2ccsc2)nc(-c2ccncc2)n1 (stereo not given),-9.132
24,O=C(O)C(F)(F)F.c1ccc(CN2Cc3nccn3CC(Cn3cncn3)C2)nc1 (stereo not given),-29.71
25,Cc1cc(Cc2ccccc2)cc(C2CCCNC2)n1 (stereo not given),-1.453
